Data reported in the supplement of paper PMC12645437, “Orthogonal IMiD-Degron Pairs Induce Selective Protein Degradation in Cells” (ACS Chemical Biology, 2025).
Over roughly 8,300 sequences, “log2 fold change of degron read counts, EGFP-low vs EGFP+ sorted cells (limma voom), compound-induced degradation” has its median near -1.1; the highest 2% begin near 3.2. Many of the other results were omitted from the sample, so the highest values are more common in it than they were.

B1: 46F_47Y_49P_50I_52G_53R_54A_55F_67L_, Q9UKT9 (peptide)
chain: FYCPICGRAFTQKGNLLRHIKL
B2: 46F_47H_49P_50Q_52G_53A_54T_55F_67L_, Q9UKT9 (peptide)
chain: FHCPQCGATFTQKGNLLRHIKL
B3: 46F_47R_49D_50V_52G_53A_54E_55F_67L_, Q9UKT9 (peptide)
chain: FRCDVCGAEFTQKGNLLRHIKL
B4: 46F_47M_49D_50V_52G_53A_54T_55F_67L_, Q9UKT9 (peptide)
chain: FMCDVCGATFTQKGNLLRHIKL
B5: 46F_47I_49P_50I_52G_53A_54L_55F_67L_, Q9UKT9 (peptide)
chain: FICPICGALFTQKGNLLRHIKL
B6: 46L_47G_49P_50I_52G_53F_54A_55C_67L_, Q9UKT9 (peptide)
chain: LGCPICGFACTQKGNLLRHIKL
B7: 46L_47R_49P_50I_52G_53F_54G_55C_67L_, Q9UKT9 (peptide)
chain: LRCPICGFGCTQKGNLLRHIKL
B8: 46L_47Y_49P_50I_52G_53F_54G_55C_67L_, Q9UKT9 (peptide)
chain: LYCPICGFGCTQKGNLLRHIKL
B9: 46L_47F_49P_50I_52G_53F_54G_55C_67L_, Q9UKT9 (peptide)
chain: LFCPICGFGCTQKGNLLRHIKL
B10: 46L_47I_49P_50I_52G_53F_54A_55C_67L_, Q9UKT9 (peptide)
chain: LICPICGFACTQKGNLLRHIKL
B11: 46L_47M_49P_50I_52G_53F_54A_55C_67L_, Q9UKT9 (peptide)
chain: LMCPICGFACTQKGNLLRHIKL
B12: 46L_47W_49P_50I_52G_53F_54A_55C_67L_, Q9UKT9 (peptide)
chain: LWCPICGFACTQKGNLLRHIKL
B13: 46L_47Q_49P_50I_52G_53F_54A_55C_67L_, Q9UKT9 (peptide)
chain: LQCPICGFACTQKGNLLRHIKL
B14: 46L_47L_49P_50I_52G_53F_54A_55C_67L_, Q9UKT9 (peptide)
chain: LLCPICGFACTQKGNLLRHIKL
B15: 46F_47H_49E_50I_52G_53R_54H_55F_67L_, Q9UKT9 (peptide)
chain: FHCEICGRHFTQKGNLLRHIKL
B16: 46F_47V_49N_50Q_52G_53A_54C_55F_67L_, Q9UKT9 (peptide)
chain: FVCNQCGACFTQKGNLLRHIKL
B17: 46L_47N_49P_50I_52G_53F_54E_55C_67L_, Q9UKT9 (peptide)
chain: LNCPICGFECTQKGNLLRHIKL
B18: 46F_47W_49E_50Q_52G_53A_54R_55F_67L_, Q9UKT9 (peptide)
chain: FWCEQCGARFTQKGNLLRHIKL
B19: 46F_47M_49P_50I_52G_53R_54P_55F_67L_, Q9UKT9 (peptide)
chain: FMCPICGRPFTQKGNLLRHIKL
B20: 46F_47S_49E_50I_52G_53R_54E_55F_67L_, Q9UKT9 (peptide)
chain: FSCEICGREFTQKGNLLRHIKL
B21: 46F_47A_49D_50Q_52G_53A_54S_55F_67L_, Q9UKT9 (peptide)
chain: FACDQCGASFTQKGNLLRHIKL
B22: 46F_47A_49E_50V_52G_53A_54T_55F_67L_, Q9UKT9 (peptide)
chain: FACEVCGATFTQKGNLLRHIKL
B23: 46F_47Y_49E_50V_52G_53A_54T_55F_67L_, Q9UKT9 (peptide)
chain: FYCEVCGATFTQKGNLLRHIKL
B24: 46F_47N_49E_50V_52G_53A_54T_55F_67L_, Q9UKT9 (peptide)
chain: FNCEVCGATFTQKGNLLRHIKL
B25: 46F_47C_49E_50V_52G_53A_54T_55F_67L_, Q9UKT9 (peptide)
chain: FCCEVCGATFTQKGNLLRHIKL
B26: 46F_47W_49E_50V_52G_53A_54T_55F_67L_, Q9UKT9 (peptide)
chain: FWCEVCGATFTQKGNLLRHIKL
B27: 46F_47G_49E_50V_52G_53A_54T_55F_67L_, Q9UKT9 (peptide)
chain: FGCEVCGATFTQKGNLLRHIKL
B28: 46F_47Q_49E_50V_52G_53A_54T_55F_67L_, Q9UKT9 (peptide)
chain: FQCEVCGATFTQKGNLLRHIKL
B29: 46F_47D_49E_50V_52G_53A_54T_55F_67L_, Q9UKT9 (peptide)
chain: FDCEVCGATFTQKGNLLRHIKL
B30: 46F_47K_49E_50V_52G_53A_54T_55F_67L_, Q9UKT9 (peptide)
chain: FKCEVCGATFTQKGNLLRHIKL
B31: 46F_47S_49E_50V_52G_53A_54T_55F_67L_, Q9UKT9 (peptide)
chain: FSCEVCGATFTQKGNLLRHIKL
B32: 46F_47M_49E_50V_52G_53A_54T_55F_67L_, Q9UKT9 (peptide)
chain: FMCEVCGATFTQKGNLLRHIKL
B33: 46F_47R_49E_50V_52G_53A_54T_55F_67L_, Q9UKT9 (peptide)
chain: FRCEVCGATFTQKGNLLRHIKL

Biological target: T1, CRBN, Q96SW2
T1 chain: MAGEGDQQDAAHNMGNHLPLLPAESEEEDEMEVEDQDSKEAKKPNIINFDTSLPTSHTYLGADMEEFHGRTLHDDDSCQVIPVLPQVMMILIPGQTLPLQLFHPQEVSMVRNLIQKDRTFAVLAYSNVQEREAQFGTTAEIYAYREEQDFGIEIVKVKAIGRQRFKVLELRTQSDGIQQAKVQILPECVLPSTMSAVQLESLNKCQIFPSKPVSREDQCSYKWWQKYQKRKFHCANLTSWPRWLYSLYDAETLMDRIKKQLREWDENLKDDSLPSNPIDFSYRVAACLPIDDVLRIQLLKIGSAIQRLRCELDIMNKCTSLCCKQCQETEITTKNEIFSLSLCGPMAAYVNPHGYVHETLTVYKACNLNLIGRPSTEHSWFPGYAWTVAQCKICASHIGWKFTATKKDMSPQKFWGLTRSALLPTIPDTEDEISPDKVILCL
Assay: log2 fold change of degron read counts, EGFP-low vs EGFP+ sorted cells (limma voom), compound-induced degradation; higher = more compound-induced degradation of the degron-EGFP fusion; degrons are variants of IKZF1/3 zinc finger 2; compound dose not given here
Conditions: Jurkat, 18 h

[1] = compound: compound 19 (5-tert-butyl-thalidomide)
[2] = compound: compound 22 (5-morpholino-thalidomide)
[3] = compound: compound 33 (diphenyl IMiD analogue)
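Note: pooled lentiviral library of zinc finger degron-EGFP fusions in mCherry-positive Jurkat cells, FACS-sorted after compound exposure, with degron abundance counted by next-generation sequencing.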

| Sequence | log2 fold change of degron read counts [1] | log2 fold change of degron read counts [2] | log2 fold change of degron read counts [3] | log2 fold change of degron read counts (compound: thalidomide) |
| --- | --- | --- | --- | --- |
| B1 | -3.1 | -2.69 | -2.69 | -3.4 |
| B2 | -1.34 | -1.81 | 0.0255 | -1.77 |
| B3 | -2.43 | -1.82 | 0.12 | -1.26 |
| B4 | -2.12 | -2.03 | 0.562 | -1.29 |
| B5 | -1.19 | 0.987 | 1.39 | 1.34 |
| B6 | 3.1 | 2.1 | 1.7 | 1.09 |
| B7 | 2.74 | 2.14 | 2.33 | 2.47 |
| B8 | 3.31 | 2.96 | 2.48 | 1.46 |
| B9 | 3.06 | 2.74 | 2.03 | 1.48 |
| B10 | 0.747 | 2.69 | 1.82 | 2.87 |
| B11 | 1.55 | 2.48 | 2.86 | 2.97 |
| B12 | 2.95 | 3.32 | 2.72 | 1.84 |
| B13 | 2.66 | 2.96 | 2.47 | 3.55 |
| B14 | 0.701 | 0.253 | 1.48 | 1.92 |
| B15 | -0.861 | -2.23 | -1.35 | -1.95 |
| B16 | -2.19 | -2.11 | -0.29 | -1.14 |
| B17 | 1.07 | -0.0323 | 0.322 | 1 |

| Sequence | log2 fold change of degron read counts [1] | log2 fold change of degron read counts [2] | log2 fold change of degron read counts [3] | log2 fold change of degron read counts (compound: thalidomide) |
| --- | --- | --- | --- | --- |
| B18 | 1.69 | 3.12 | 0.0332 | -0.593 |
| B19 | 0.216 | 0.55 | 1.39 | 0.856 |
| B20 | -2.51 | -2.86 | -1.9 | -2.01 |
| B21 | -0.53 | -1.83 | -2.25 | -3.41 |
| B22 | 3.32 | 2.03 | 0.449 | -0.11 |
| B23 | 3.1 | 4.14 | 2.47 | 1.12 |
| B24 | 1.35 | 0.0506 | 0.168 | -0.31 |
| B25 | 1.77 | 2.12 | 2.55 | 2.46 |
| B26 | 2.75 | 3.75 | 1.87 | 0.335 |
| B27 | 3.09 | 2.54 | 0.976 | 0.784 |
| B28 | 0.152 | 2.64 | 2.01 | 3.74 |
| B29 | 0.941 | -0.571 | -0.022 | 0.317 |
| B30 | -1.63 | -3.47 | -2.68 | -1.11 |
| B31 | 2.73 | 2.4 | 1.63 | 1.3 |
| B32 | -1.56 | -0.319 | 2.09 | 0.937 |
| B33 | -0.885 | -1.05 | 1.42 | 1.06 |
